An excerpt weighted towards active compounds, which were near 1.8% of everything screened.
LYPLA2 counter – LYPLA2 (human) inhibition in PME1 counter-screen. O95372. recombinant LYPLA2, FP-Rh probe fluorescence polarization. inhibition, % at 5.9 µM. 0.38% of 320,000 active. AID 2177;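 active = inhibition above the screen-wide mean plus 3 SD, limit set per campaign, cut at about 26% in these data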;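 note: 0% = LYPLA2 with DMSO and 100% = wells lacking LYPLA2 enzyme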
Target sequence (O95372 whole entry, looked up): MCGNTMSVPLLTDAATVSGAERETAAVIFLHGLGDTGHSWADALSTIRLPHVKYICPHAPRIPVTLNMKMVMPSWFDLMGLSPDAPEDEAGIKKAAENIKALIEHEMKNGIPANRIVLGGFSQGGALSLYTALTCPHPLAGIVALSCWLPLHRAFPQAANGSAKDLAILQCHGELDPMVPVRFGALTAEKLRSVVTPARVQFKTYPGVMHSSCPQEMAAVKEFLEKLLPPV
PAD4 FP inh – blocks human protein arginine deiminase 4; AID 485272; inhibition, % at 6.36 µM; recombinant PAD4, RCA probe fluorescence polarization; 0.41% of 330,000 active;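 active = percent inhibition above a cutoff equal to the mean of all tested compounds plus 3 SD, cut at about 15% in these data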;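 note: 0% = PAD4 with RCA probe and DMSO and 100% = probe without PAD4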
LYPLA1 counter – blocks human lysophospholipase 1, a PME1 counter-screen; 0.16% of 320,000 active; O75608; inhibition, % at 5.9 µM; recombinant LYPLA1, FP-Rh probe fluorescence polarization;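 active = inhibition above the mean of all tested compounds plus 3 SD, set per campaign, cut at about 14% in these data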;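 note: inhibitors block serine hydrolase probe labeling of LYPLA1 so polarization falls; 0% = enzyme with DMSO and 100% = wells lacking LYPLA1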
Target sequence (O75608 whole entry, looked up): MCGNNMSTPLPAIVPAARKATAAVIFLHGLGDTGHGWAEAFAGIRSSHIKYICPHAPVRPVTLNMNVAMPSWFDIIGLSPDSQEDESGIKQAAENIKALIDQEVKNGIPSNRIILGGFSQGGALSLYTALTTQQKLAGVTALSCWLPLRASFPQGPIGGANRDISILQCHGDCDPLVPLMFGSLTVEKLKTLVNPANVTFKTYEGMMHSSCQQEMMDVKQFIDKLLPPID
Fam108B counter – Fam108B inhibition, counter-screen for RBBP9 inhibitors; recombinant Fam108B, FP-Rh probe fluorescence polarization; inhibition, % at 9.51 µM; 0.33% of 300,000 active;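 active = inhibition above the screen mean inhibition plus 3 SD, computed separately per campaign, cut at about 18% in these data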;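 note: inhibitors lower polarization as less probe binds the enzyme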
GSTO1 counter – GSTO1 inhibition, counter-screen for RBBP9 inhibitors | P78417 | recombinant GSTO1, activity-based probe fluorescence polarization | inhibition, % at 5.96 µM | 1.1% of 300,000 active | AID 1974;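 active = inhibition above the campaign mean inhibition plus 3 SD, cut at about 35% in these data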;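 note: 0% = GSTO1-1 with DMSO and 100% = wells lacking GSTO1-1 enzyme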
PME-1 primary – PME-1 (human) inhibition; Q9Y570; recombinant PME-1, FP-Rh probe fluorescence polarization; inhibition, % at 5.9 µM; 0.53% of 320,000 active; AID 2130;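 active = inhibition above the campaign mean of all compounds plus 3 SD, cut at about 26% in these data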;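 note: competitive labeling of PME-1 active site by serine hydrolase directed probe; 0% = PME-1 with DMSO and 100% = wells lacking PME-1 enzyme; inhibitors block probe labeling so polarization falls and inhibition rises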
PAD4 confirm – PAD4 (human) inhibition, confirmed | inhibition, % at 6.36 µM | recombinant PAD4, RCA probe fluorescence polarization | 28% of 1,200 active | shares compounds with PAD4 FP inh;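 active = mean inhibition across replicates above the hit cutoff set by the earlier primary screen, cut at about 15% in these data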;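 note: inhibitors block active-site labeling by the probe so polarization falls; 0% = PAD4 with probe and DMSO and 100% = probe without PAD4 enzyme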
Starred values were filed as active, the others as inactive; x = no result given; ! = not confirmed by another sample.

SMILES	LYPLA2 counter	PAD4 FP inh	LYPLA1 counter	Fam108B counter	GSTO1 counter	PME-1 primary	PAD4 confirm
CN(Cc1ccco1)C(=O)c1cc2c(s1)-c1ccc(Cl)cc1S(=O)(=O)C2	1.3	-3.6	-0.2	4.4	-2.4	1.8	x
Cc1ccc(NC(=O)CCS(=O)(=O)c2ccc3c(c2)NC(=O)C(C)S3)nc1 (configuration not stated)	-0.9	1.3	4.6	-0.3	0.8	-0.2	x
N#Cc1c(NC(=S)NC(=O)c2ccccc2)sc2c1CCC2	0.6	3.8	-3.1	0.4	0.9	-4.3	x
CCCCOc1cccc(C(=O)NC(=S)Nc2ccc(Cl)c(C(=O)O)c2)c1	7.5	0.3	2.1	0.6	-2.7	-3.9	x
COc1ccc(-c2nc(C(=O)NCCCN3CCOCC3)cc3c2[nH]c2ccccc23)cc1OC	-9.5	59.0*	-9.7	-2.0	-15.8	-6.5	67.4*
Cc1c([N+](=O)[O-])cnc(Sc2ccccc2)c1[N+](=O)[O-]	-0.3	26.1*	-4.7	6.7	13.0	-5.0	14.2
CCc1ccc(C(=O)/C=C2\Sc3ccccc3NC2=O)cc1	11.6	37.1*	1.9	2.7	0.3	4.7	41.6*
CCN(CC)c1ccc(/C=N/N(c2ccccc2)c2ccccc2)c(O)c1	-10.5	-11.0	-1.7	-1.3	5.7	-4.7	x
O=C(COc1ccccc1)Nc1ccc(NC(=O)c2ccco2)cc1	0.8	-3.9	-1.4	-1.2	0.4	-7.6	x
COc1cc(Cl)c(NC2=CC(=O)C(=O)c3ccccc32)c(OC)c1	21.9	41.0*	6.5	x	x	17.2	51.6*
COc1ccc(/C=C2/CCc3ccccc3C2=O)cc1OC	8.7	3.8	-2.0	1.4	-1.1	6.3	x
CC1(C)Cc2c(c(-c3ccco3)[nH]c(=O)c2C#N)CS1	6.6	26.2*	2.2	2.5	17.9	-0.2	4.7
COc1ccc(NC(=O)COC(=O)C2CC3C=CC2C3)cc1 (configuration not stated)	7.0	-0.3	3.9	-1.6	0.5	-1.9	x
CC(=O)Nc1ccc(C(=O)OCC(=O)Nc2ccccc2Sc2ccccc2)cc1	-21.1	-2.2	-7.5	-14.8	-26.0	1.9	x
Fc1ccccc1COc1ccc(Br)cc1CNCc1cccnc1	-1.4	-0.8	-1.7	-1.3	-2.6	4.8	x
O=C(NNC(=O)c1ccccc1O)c1ccc(S(=O)(=O)Nc2ccccc2)cc1	-4.1	-0.3	0.6	-0.4	17.0	6.2	x
Cc1nnc(N/N=C\c2ccc(-c3cccc(C(=O)O)c3)o2)n1N	11.2	29.7*	7.4	0.9	19.8	-0.4	-5.7
CCn1nnnc1SCC(=O)N(C)C1CCS(=O)(=O)C1 (configuration not stated)	2.8	16.0*	2.3	x	x	2.3	-3.6
CCOC(=O)C1=CN(Cc2ccco2)S(=O)(=O)NC1c1ccc(Br)cc1F (configuration not stated)	x	-4.1	x	x	x	x	x
CC(C)C(=O)N(c1ccc2oc(=O)sc2c1)S(=O)(=O)c1ccccc1	2.9	23.7*	0.8	-2.1	17.6	-5.2	2.8
CCOC(=O)c1ccc(NS(=O)(=O)N2CCCCCC2)cc1	2.4	-1.0	3.7	1.9	-1.6	-8.9	x
Oc1oc(-c2cccc3ccccc23)nc1/C=N/c1nccs1	-4.4	-1.5	-6.7	-3.0	-5.2	-6.2	x
COc1ccc2c(c1)oc(=O)c1ccccc12	6.1	15.1*	-0.6	-0.8	9.5	-4.0	22.6*
Cc1cc(Br)cc(C=Nc2ccc(N3CCOCC3)cc2)c1O	5.7	19.1*	1.8	1.7	6.8	-6.4	0.8
CCCC1C2CN(C(C)C)CC=C2C(C#N)=C(N)C1(C#N)C#N (configuration not stated)	8.2	25.5*	3.4	1.0	-3.1	4.7	11.7
SMILES	LYPLA2 counter	PAD4 FP inh	LYPLA1 counter	Fam108B counter	GSTO1 counter	PME-1 primary	PAD4 confirm
CCC(C(=O)N1CCOCC1)n1nc(C)n2c(cc3cc(C)ccc32)c1=O (configuration not stated)	5.1	2.2	-1.5	0.1	1.2	5.4	x
COC(=O)c1cc(NC(=O)CC2C(=O)NCCN2C(=O)c2ccccc2)cc(C(=O)OC)c1 (configuration not stated)	-2.7	16.1*	-6.3	-0.8	4.8	-5.7	-2.8
COc1ccc(-c2c/c(=N\c3nc(-c4ccccc4)c(C)s3)c3ccccc3o2)cc1O	-6.7	33.3*	-14.1	15.3	-13.9	30.7*	17.3*
CC(C)c1cccc(C(C)C)c1NC(=O)CN1C(=O)NC2(CCCCCCC2)C1=O	-3.2	18.1*	-1.7	x	x	4.1	7.7
CC1=NN(c2ccccc2)C(=O)/C1=C\c1ccc(Br)s1	-0.2	16.4*	-4.3	7.7	16.2	3.9	-1.9
CC1=NN(c2ccc(C)c(C)c2)C(=O)/C1=C/c1ccc2c(c1)n(C)c(=O)n2C	0.3	47.5*	-2.0	1.0	37.2*	-0.4	4.7
